Experimental data: a collection of fitness landscapes (doi:10.1016/j.celrep.2020.107928)
In all, about 81,000 sequences were measured (“one-hybrid fitness for binding NBS DNA”: median about -0.1, highest 2% from about 0.36 on). Shown is part of a subset that was picked to be rich in the highest values.

B1: Caulobacter ParB omega fusion; a variant is named by its letters at X, in order, B8GW30 (parent)
chain: MESVVVGEPGMSEGRRGLGRGLSALLGEVDAAPAQAPGEQLGGSREAPIEILQRNPDQPRRTFREEDLEDLSNSIREKGVLQPILVRPSPDTAGEYQIVAGERAWRAAQRAGLKTVPIMVRELDDLAVLEIGIIENVQRADLNVLEEALSYKVLMEKFERTQENIAQTIGKSXSHVANXMRLLXLPDEVQSYLVSGELTAXHARAIAAAADPVALAKQIIEGGLSVRETEALARKAPNLSAGKSKGGRPPRVKDTDTQALESDLSSVLGLDVSIDHRGSTGTLTITYATLEQLDDLCNRLTRGI

Variants of: B1
Test: one-hybrid fitness for binding NBS DNA (the Noc-binding site; scaled: cognate 1, non-cognate 0); higher = stronger binding
Conditions: with NBS DNA site
Procedure, shortened: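 Fitness is the rescaled log change in variant-to-wild-type read ratio, measured by Illumina sequencing of plasmids before and after bacterial one-hybrid selection. The scale puts cognate at 1 and non-cognate at 0. Selection of Caulobacter ParB libraries, four specificity codons randomised, took place in E. coli USO with a HIS3 reporter, site 19 bp from the promoter, over 48 hours at 37°C on M9-minus-histidine with 0.1 mM IPTG and 5 mM 3-AT.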

one-hybrid fitness for binding NBS DNA, 0.346:
QTQH

one-hybrid fitness for binding NBS DNA, 0.349:
QAKC

one-hybrid fitness for binding NBS DNA, 0.476:
RSHR

one-hybrid fitness for binding NBS DNA, 0.385:
QKKC

one-hybrid fitness for binding NBS DNA, 0.67:
QKQR

one-hybrid fitness for binding NBS DNA, 0.446:
QYQT

one-hybrid fitness for binding NBS DNA, 0.62:
VRKR

one-hybrid fitness for binding NBS DNA, 0.39:
QIQR

one-hybrid fitness for binding NBS DNA, 0.523:
QHQR

one-hybrid fitness for binding NBS DNA, 0.452:
QCKC

one-hybrid fitness for binding NBS DNA, 0.506:
QAQR

one-hybrid fitness for binding NBS DNA, 0.228:
VCKR

one-hybrid fitness for binding NBS DNA, 0.535:
QSQR

one-hybrid fitness for binding NBS DNA, 0.373:
QYQS

one-hybrid fitness for binding NBS DNA, 0.612:
QCQR

one-hybrid fitness for binding NBS DNA, 0.624:
VRRR

one-hybrid fitness for binding NBS DNA, 0.367:
QSKC
QHKC

one-hybrid fitness for binding NBS DNA, 0.368:
VRNR

one-hybrid fitness for binding NBS DNA, 0.757:
QTQR

one-hybrid fitness for binding NBS DNA, 0.246:
VCRR
QSQH

one-hybrid fitness for binding NBS DNA, 0.239:
VRYR

one-hybrid fitness for binding NBS DNA, 0.314:
QRVC

one-hybrid fitness for binding NBS DNA, 0.586:
RCHR

one-hybrid fitness for binding NBS DNA, ≤ 0.2:
FFRR
NETT
VRDR
VRVR
VCNR
TYNY
VWLM
RPGK
RSHD
RSHN
RPHR
LSID
YTWT
SVNS
PHLC
NPYT
QTQD
QAQP
QIQD
QSQN
QIQN
QAQN
SVRD
NSML
LLKM
MPSK
KHMV
QKQN
QGQR
QPQR
QKQG
QDQR
QHQD
YKRT
SATK
TSAP
DITY
QYQG
QYQY
QYQP
QYQM
QHTQ
IKPC
QEEP
QTAE
AHII
QTLG
QKVC
QSVC
QMVC
QMNC
QKIC
HLMG
TSYM
HDED
PFKY
LLIF
QCLE
HMAT
CQKM
RIAG
QHYC
QPKC
QTVC
QHVC
QTPC
KAAT
GLAF
PDTG

one-hybrid fitness for binding NBS DNA, 0.383:
QMKC

one-hybrid fitness for binding NBS DNA, 0.507:
QRKC

one-hybrid fitness for binding NBS DNA, 0.305:
RFHR

one-hybrid fitness for binding NBS DNA, 0.304:
QLKC

one-hybrid fitness for binding NBS DNA, 0.303:
QRIC

one-hybrid fitness for binding NBS DNA, 0.53:
QTKC
